Measured values: the supplement of paper PMC3334620
Whole data set: some 33,000 sequences, median “E-score (-0.5 to 0.5)” near -0.021, cut for the highest 2% near 0.32. Shown is part of a subset that was picked to be rich in the highest values.

The sequences below were run against T1, Zap1 (UniProt P47043) (assay: PBM E-score (8-mer binding enrichment) (E-score (-0.5 to 0.5)); higher = stronger / more preferred TF binding). Settings: protein concentration: 200 nM; construct: GST-full length.
T1 sequence: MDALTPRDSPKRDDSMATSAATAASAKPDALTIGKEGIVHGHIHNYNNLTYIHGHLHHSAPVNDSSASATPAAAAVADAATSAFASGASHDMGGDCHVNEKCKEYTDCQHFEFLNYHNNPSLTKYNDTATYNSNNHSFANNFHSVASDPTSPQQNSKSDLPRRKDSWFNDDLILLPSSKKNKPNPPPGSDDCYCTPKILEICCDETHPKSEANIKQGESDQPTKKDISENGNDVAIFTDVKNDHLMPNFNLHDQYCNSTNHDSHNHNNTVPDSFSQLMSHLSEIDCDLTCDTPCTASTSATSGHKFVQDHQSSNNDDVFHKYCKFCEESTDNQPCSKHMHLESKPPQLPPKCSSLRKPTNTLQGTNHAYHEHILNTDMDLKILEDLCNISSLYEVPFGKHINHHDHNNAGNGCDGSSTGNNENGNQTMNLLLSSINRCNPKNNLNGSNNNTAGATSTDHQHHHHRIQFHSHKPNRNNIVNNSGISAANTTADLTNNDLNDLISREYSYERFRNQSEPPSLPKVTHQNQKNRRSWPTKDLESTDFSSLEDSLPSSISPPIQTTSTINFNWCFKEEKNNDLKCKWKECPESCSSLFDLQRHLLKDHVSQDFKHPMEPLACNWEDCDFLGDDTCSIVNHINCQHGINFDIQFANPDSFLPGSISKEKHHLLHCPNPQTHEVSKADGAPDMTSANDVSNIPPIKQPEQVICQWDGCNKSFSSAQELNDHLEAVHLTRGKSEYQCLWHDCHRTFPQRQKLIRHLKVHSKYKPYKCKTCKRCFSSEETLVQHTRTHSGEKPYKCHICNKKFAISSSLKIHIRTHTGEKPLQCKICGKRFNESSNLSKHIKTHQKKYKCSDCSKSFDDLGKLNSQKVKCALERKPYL
Method: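 Universal 'all 10-mer' protein binding microarrays (Agilent AMADID 015681) probed with GST-tagged S. cerevisiae TFs (full-length or DBD) made by in vitro transcription/translation (PURExpress), about 100-200 nM. Bound TF was detected with fluorescent anti-GST. Each ungapped 8-mer (which stands for itself and its reverse complement) is scored by the PBM enrichment score (E-score), a modified Wilcoxon-Mann-Whitney statistic from -0.5 to +0.5, computed with the Universal PBM Analysis Suite. Scale: above 0.35 generally sequence-specific binding.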

| Sequence | PBM E-score |
| --- | --- |
| GCCCGCGC | -0.0387 |
| GGAACCAC | 0.0961 |
| AGAAGGTA | 0.286 |
| CACCCTGG | 0.169 |
| GGAGGGGA | -0.0565 |
| ATCCTCAC | 0.0272 |
| CGGTTAAG | 0.289 |
| ACGTGAGC | -0.116 |
| CGTCGCGA | 0.00596 |
| GGTTGCGA | 0.335 |
| ACCCTTCA | 0.341 |
| CAAGGTGA | 0.216 |
| AAGGTAGT | 0.373 |
| CATAGATC | -0.0935 |
| AGGGACTA | -0.104 |
| AAACTTGG | 0.124 |
| CCTTAAGA | 0.155 |
| CCCCTCAA | -0.068 |
| ACGTAACG | -0.248 |
| CCTGGGGA | -0.183 |
| ACCGGTTG | 0.119 |
| TCCCTTAA | 0.0619 |
| CTCGATCC | -0.0316 |
| CTTACCAA | 0.0782 |
| CAAGATGC | -0.0715 |

| Sequence | PBM E-score |
| --- | --- |
| GCCACAAA | 0.221 |
| AAATAACA | 0.0357 |
| ACCCACCA | 0.177 |
| AGGGTCAT | 0.449 |
| CGGAACTA | 0.141 |
| CGGGCCAC | 0.125 |
| AGCAAGCG | -0.192 |
| CTGACCCC | 0.12 |
| GTAGGGTA | 0.429 |
| CAGTACTG | -0.118 |
| AGTAACGA | 0.0604 |
| ACCCATTG | 0.166 |
| GTAACCGA | 0.346 |
| CTAACCAA | 0.262 |
| GGCGGTAA | 0.125 |
| ACCATAAA | 0.384 |
| GAAGATGA | 0.0533 |
| AAGAGCTA | -0.0268 |
| GTGGGTTA | 0.404 |
| GGCCTCGA | 0.00761 |
| CAATAACG | 0.138 |
| ATGGTTTA | 0.191 |
| ACCCTAAT | 0.407 |
| ACTTCAAA | -0.13 |
| TAAACCTA | 0.137 |

| Sequence | PBM E-score |
| --- | --- |
| ATGGTAAG | -0.124 |
| ATAAACCA | 0.121 |
| GCCCACCC | 0.335 |
| ATTCACTC | -0.105 |
| AACAGATG | -0.00675 |
| AACCACAG | 0.233 |
| GTCCCTTA | 0.0953 |
| CTGGTGAC | -0.0173 |
| ACTACCTA | 0.161 |
| CTAGCTCC | -0.246 |
| ACAGTATG | 0.0365 |
| CAACCTTG | 0.332 |
| GAAGCATC | -0.258 |
| AACACAGT | -0.00444 |
| ATACAATG | 0.0742 |
| CGGTACTA | 0.0114 |
| AAACGTAG | -0.0378 |
| CAGGTAAC | 0.254 |
| CTAACCAG | 0.146 |
| CTACGTAG | -0.0165 |
| CCCTTGAA | 0.102 |
| TAAGGTGA | 0.155 |
| AATAGGGA | -0.0102 |
| GCTTTGCC | -0.379 |
| CAGTAGGA | -0.247 |

| Sequence | PBM E-score |
| --- | --- |
| AACCCTAT | 0.441 |
| ACCCGGTC | -0.0272 |
| GGCATCCA | -0.107 |
| CAAAACCA | 0.311 |
| CCAAAACC | 0.331 |
| GCGGGTCA | 0.367 |
| CTAGTCTA | -0.0327 |
| CTGATTCA | -0.158 |
| ATGACCCC | 0.385 |
| ACATTCTC | -0.0126 |
| ACCCCTAG | 0.341 |
| CGCGGTTA | 0.452 |
| CAGTACCC | 0.313 |
| GCGTTACC | 0.0732 |
| ATTAATAG | 0.195 |
| ACCCTGCC | 0.186 |
| AATTAACC | 0.327 |
| ATAAGGTA | 0.231 |
| CTGTACTA | 0.0369 |
| GTTATTTA | 0.325 |
| GGGGTCAA | 0.266 |
| AGACCGGG | 0.0501 |
| ACCTTGAC | 0.266 |
| AACCGGTA | 0.0841 |
| CTTGTTGA | 0.124 |

| Sequence | PBM E-score |
| --- | --- |
| GCCGCGAA | -0.0427 |
| AACCATGC | 0.156 |
| AGGTTACA | 0.453 |
| TATAACAA | 0.291 |
| ACGATGGG | -0.169 |
| AGGTACTC | 0.261 |
| AAATTCCT | -0.0586 |
| ACACTGGC | -0.0599 |
| CAAGGACA | -0.0888 |
| ATCAGTAC | -0.0201 |
| CAGCCCAA | -0.0128 |
| ATCGATTC | -0.119 |
| CCCCAGTA | -0.0431 |
| AACCCTGC | 0.385 |
| CCTCTCAC | -0.0256 |
| AGGGGGTG | -0.204 |
| AGCAAGCA | -0.167 |
| ACCCGGTA | 0.329 |
| ACGAAATG | 0.0348 |
| AGTGGAAG | -0.204 |
| AACCTCTC | 0.349 |
| ACCCCCAT | 0.0539 |
| AGAGCAAG | -0.196 |
| AGGTATAT | 0.115 |
| GGTTACAA | 0.455 |

| Sequence | PBM E-score |
| --- | --- |
| CCCCCTAA | -0.277 |
| CGTTGTGA | -0.151 |
| CCAGATGA | -0.0669 |
| AAACTTAG | 0.0118 |
| CACCCTAC | 0.328 |
| AAGTACGC | -0.152 |
| TAGGTTCA | 0.175 |
| AAGGTACT | 0.33 |
| CTAGTTAA | 0.144 |
| CAAGGAGC | -0.24 |
| ACCAGGGG | -0.0398 |
| ACTCACCC | -0.0932 |
| ACTATAGT | 0.197 |
| CACCTAAA | 0.191 |
| TGGGTACA | 0.174 |
| ATTGCGGG | 0.11 |
| GTCGAGCA | -0.236 |
| GGGGTAAA | 0.269 |
| CCGAGACC | 0.197 |
| AAGGGTAA | 0.393 |
| TGGATTAA | 0.0758 |
| CCTCAATA | 0.0804 |
| AACGCTTC | -0.128 |
| CAACTAAG | -0.00117 |
| ACAAAGGC | 0.0392 |

| Sequence | PBM E-score |
| --- | --- |
| GTAGGGAA | -0.112 |
| CAACTGTC | -0.0568 |
| ACCTCGTG | 0.348 |
| GGGTAGTA | 0.219 |
| AAATACCT | 0.128 |
| AACCACCA | 0.273 |
| AGGTCATG | 0.416 |
| AATGACCC | 0.3 |
| AAGGGTAT | 0.421 |
| AACCGGGG | -0.00821 |
| AGGGTTCC | 0.354 |
| CCGGTACA | 0.149 |
| GTAACCAC | 0.431 |
| CAGGGTGC | 0.0059 |
| GCCAACAA | 0.192 |
| GAGCTATA | -0.233 |
| ACCCTTCC | 0.281 |
| CGCTACCC | 0.302 |
| AAACCTAT | 0.164 |
| GACCTATA | 0.295 |
| AACCCTTA | 0.457 |
| AAATGACC | 0.317 |
| GGTTAACC | 0.427 |
